Screening data from PubChem.
An excerpt weighted towards active compounds, which were near 2.3% of everything screened.
PTHR1 agonist: qHTS for PTHR1 Agonists: Primary Screen; HEK293 GP2 PTHR1 cells, GloSensor cAMP luminescence, 1 h; Potency, µM (top dose mostly 115 µM), usual class: activators; actives 0.075% (n = 410,000); further: nearly all actives have a fitted effect of over 55% in size
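HEK-293-derived GP2 cells expressing PTHR1 and a GloSensor cAMP reporter, 3,000/well, plated overnight, given luciferin plus IBMX (each 0.5 mM as added) for 1 h at 37 °C, then compound for 1 h at 37 °C. Luminescence was read after 15 min at room temperature.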
GLS inhibitor: qHTS for Inhibitors of Glutaminase (GLS); Glutaminase kidney isoform, mitochondrial (Homo sapiens), O94925; actives 0.21% (n = 410,000); Potency, µM (doses to about 45.5 µM), hits mostly inhibitors; GLS enzymatic activity, qHTS titration
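Human kidney-isoform GLS in 45 mM KH2PO4 pH 8.2, 0.02% Tween-20, with compound, started with 1mM L-Glutamine (added stock). Glutamate oxidase/HRP/Amplex red coupled fluorescence read at start and after 30 min at RT.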
ALOX12 inh: Primary qHTS assay for inhibitors of human arachidonate 12S-lipoxygenase (ALOX12): Round 2; purified 12hLO, xylenol orange hydroperoxide absorbance; Potency, µM (titrated, usually from 108 µM), hits mostly inhibitors; actives 1.1% (n = 580,000)
Target sequence (P18054 whole entry, looked up): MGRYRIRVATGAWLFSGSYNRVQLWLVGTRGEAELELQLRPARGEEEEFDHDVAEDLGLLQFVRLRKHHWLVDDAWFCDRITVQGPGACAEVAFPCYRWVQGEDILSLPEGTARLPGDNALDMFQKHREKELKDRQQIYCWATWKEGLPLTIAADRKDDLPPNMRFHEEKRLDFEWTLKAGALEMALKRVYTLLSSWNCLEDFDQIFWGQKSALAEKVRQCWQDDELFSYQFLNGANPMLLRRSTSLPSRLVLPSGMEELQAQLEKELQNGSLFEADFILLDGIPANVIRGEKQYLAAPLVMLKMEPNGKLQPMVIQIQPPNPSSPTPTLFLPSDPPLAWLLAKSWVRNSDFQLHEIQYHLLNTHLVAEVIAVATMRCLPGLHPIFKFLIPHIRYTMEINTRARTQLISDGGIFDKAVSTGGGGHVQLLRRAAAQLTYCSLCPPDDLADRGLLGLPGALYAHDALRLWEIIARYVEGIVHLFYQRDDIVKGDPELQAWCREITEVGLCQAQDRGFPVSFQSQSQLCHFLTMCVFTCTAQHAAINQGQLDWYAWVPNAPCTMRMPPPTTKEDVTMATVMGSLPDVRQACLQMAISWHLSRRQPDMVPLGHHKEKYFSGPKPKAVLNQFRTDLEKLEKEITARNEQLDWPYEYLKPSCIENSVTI
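Purified human 12hLO (150 nM final) in 25 mM Hepes, 0.01% Triton X-100, pH 7.0 was preincubated 15 min at room temperature with compound. Then 40 uM arachidonic acid was added, 30 min. Hydroperoxide was read by Fe-XO absorbance ratio 573/405 nm.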
GLP1R ag: qHTS of GLP-1 Receptor Agonists; HEK293 GLP-1R CRE-luciferase, luminescence, 4-6 h; cells express a hypersensitive GLP-1R form; Glucagon-like peptide 1 receptor (Homo sapiens), P43220; Potency, µM (doses to about 45.6 µM), most hits filed as activators; actives 0.007% (n = 380,000); AID 624172, 2012
GLP1R inv ag: qHTS of GLP-1 Receptor Inverse Agonists (Inhibition Mode) | Potency, µM (doses to about 38.3 µM), hits mostly inhibitors | Glucagon-like peptide 1 receptor (Homo sapiens), P43220 | HEK293 GLP-1R CRE-luciferase, luminescence, 24 h; GLP-1R form is constitutively active | actives 1.6% (n = 410,000); further: nearly all actives have a fitted effect of over 55% in size
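Seeding at 200 cells/uL, 12 h culture, 24 hr compound treatment, then luciferase reagent and a luminescence read; cells are HEK293 stably expressing a constitutively active GLP-1R plus cAMP-responsive luciferase.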
GRP78 ERSR act: qHTS for Inducers of the Endoplasmic Reticulum Stress Response (ERSR) in Human Glioma: qHTS; U87-MG GRP78 promoter luciferase reporter, 16 h; Potency, µM, hits mostly activators; actives 0.02% (n = 420,000); further: series mostly up to about 76 µM; nearly all actives have a fitted effect of over 35% in size
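Stably transfected U87-MG glioma cells carrying a GRP78-based luciferase sensor; 16 h compound incubation. Luminescence end-point read 10 min after Bright-Glo addition at room temperature.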
Each line names hits and unclear results; the compound was inactive in the other large screens; ! = not confirmed by another sample. The call rests on the fitted dose curve; in most records, active means well fitted curve in the direction sought with a large enough effect; inconclusive means small, poorly fitted or top-dose-only effect, or another doubt; inactive means no such curve, though single readings can be large; an effect the other way counts as inactive or inconclusive.

CCN1CCN(S(=O)(=O)c2ccc(Cl)c(C(=O)N(CCc3ccccc3)Cc3ccccc3)c2)CC1	ALOX12 inh inconclusive, GLP1R inv ag inconclusive
Cc1nc2c(sc(=S)n2Cc2ccco2)c(=O)n1CC(=O)Nc1ccccc1	ALOX12 inh inconclusive, GLP1R inv ag 4.47µM
CCOC(=O)c1c(CSc2ccccc2)n(C)c2cc(Br)c(OCC(O)CNC(CO)(CO)CO)cc12 (stereo unspecified)	GLP1R inv ag 8.9µM
CC(=O)Nc1ccc(-c2ccnc3c2CC(C(=O)NCc2cccc(Cl)c2)O3)cc1 (stereo unspecified)	GLP1R ag inconclusive, GLP1R inv ag 3.55µM
Cc1ccc(-c2nc(N3CCN(C)CC3)c3ccccc3n2)cc1	GLP1R inv ag inconclusive
CC1=C[C@@H](CN(C)CCC#N)[C@H](C(C)C)C[C@H]1Cc1nnc(-c2ccccc2F)o1	none (no result: PTHR1 agonist, GLS inhibitor, GLP1R ag, GLP1R inv ag, GRP78 ERSR act)
CCC(C(=O)Nc1cc(C)nn1-c1nc(C)cc(C)n1)c1ccccc1 (stereo unspecified)	GLP1R inv ag 3.5µM
CC(C)(C)NC(NC(=O)c1cccc([N+](=O)[O-])c1)C(Cl)(Cl)Cl (stereo unspecified)	none (no result: PTHR1 agonist, GLS inhibitor, GLP1R ag, GLP1R inv ag, GRP78 ERSR act)
CC(C)(C)c1ccc(OCCCC(=O)Nc2cccc(S(=O)(=O)N3CCOCC3)c2)cc1	GLP1R inv ag 7.9µM
COc1ccccc1C1CC(c2ccccc2)=NN1S(=O)(=O)c1ccccc1 (stereo unspecified)	GLP1R inv ag inconclusive
CCCn1nc(C(=O)OCc2ccc(C#N)cc2)c2ccccc2c1=O	none (no result: PTHR1 agonist, GLS inhibitor, GLP1R ag, GLP1R inv ag, GRP78 ERSR act)
O=C1c2cnc(-c3cc4ccccc4o3)nc2OCCN1c1ccccc1	none (no result: PTHR1 agonist, GLS inhibitor, GLP1R ag, GLP1R inv ag, GRP78 ERSR act)
COc1ccc(-c2noc([C@@H]3Cc4nc[nH]c4CN3C(=O)NC3CCCCC3)n2)cc1	ALOX12 inh 3.5µM (no result: PTHR1 agonist, GLS inhibitor, GLP1R ag, GLP1R inv ag, GRP78 ERSR act)
CCN1C(=O)N[C@H](c2ccc(Br)cc2)C(C(C)=O)=C1C	none
CCSc1oc(-c2ccco2)nc1S(=O)(=O)c1ccc(F)cc1	ALOX12 inh 28µM!
O=C1NN=C(c2ccc(Br)cc2)CC1c1ccc(Cl)cc1 (stereo unspecified)	ALOX12 inh 39.8µM, GLP1R inv ag inconclusive
O=c1cc(-c2ccc(OCc3ccccc3)cc2)oc2cc(OCc3ccccc3)cc(OCc3ccccc3)c12	GLS inhibitor inconclusive, ALOX12 inh 35µM
Cc1cccc(NC(=O)c2sc3nc(C)nc(N4CCOCC4)c3c2C)c1	none
O=C(Nc1ccc(F)cc1)c1ccc(S(=O)(=O)C2CCS(=O)(=O)C2)cc1 (stereo unspecified)	none (no result: PTHR1 agonist, GLS inhibitor, GLP1R ag, GLP1R inv ag, GRP78 ERSR act)
O=C(OCc1ccccc1)N1CCC2CC1c1cc(-c3ccccc3)ccc12 (stereo unspecified)	GLP1R inv ag inconclusive
CCN(CC)CCCNC(=O)CCC(=O)Nc1ccc2nc(N3CCCCC3)cc(C)c2c1	GLP1R inv ag inconclusive
COc1ccc(C(=O)N[C@H]2C[C@@H]3CC[C@H]2C3)cc1OC	none (no result: PTHR1 agonist, GLS inhibitor, GLP1R ag, GLP1R inv ag, GRP78 ERSR act)
Ic1ccc(-c2noc(-c3ccco3)n2)cc1	none (no result: PTHR1 agonist, GLS inhibitor, GLP1R ag, GLP1R inv ag, GRP78 ERSR act)
COc1ccccc1C1CC(c2ccco2)=NN1c1ccccc1 (stereo unspecified)	GLP1R inv ag 10µM
Cc1ccc(-c2cccc(COc3cnc4c(ccn4CC(=O)O)c3)c2)cc1	none (no result: PTHR1 agonist, GLS inhibitor, GLP1R ag, GLP1R inv ag, GRP78 ERSR act)
CCCCC1=CC2=CC(=O)C(C)(OC(=O)CC)C(=O)C2=CN1c1cccc(C#N)c1 (stereo unspecified)	ALOX12 inh inconclusive
COc1ccc(C2CC(c3cccc(F)c3)=NN2c2ccc(S(N)(=O)=O)cc2)cc1 (stereo unspecified)	ALOX12 inh 32µM
COc1ccc(-c2cccc3c2C2CC3CCN2C(=O)OCc2ccccc2)cc1 (stereo unspecified)	GLP1R inv ag 22µM
O=C1/C(=C/c2ccc(C(F)(F)F)cc2)CCc2ccccc21	none (no result: PTHR1 agonist, GLS inhibitor, GLP1R ag, GLP1R inv ag, GRP78 ERSR act)
CCN(CC)S(=O)(=O)c1cc([N+](=O)[O-])ccc1NNC(=O)Nc1ccc(Cl)c(Cl)c1	ALOX12 inh inconclusive, GLP1R inv ag 2.2µM
Cc1nc2c(=O)oc3ccccc3c2nc1C	none (no result: PTHR1 agonist, GLS inhibitor, GLP1R ag, GLP1R inv ag, GRP78 ERSR act)
O=C(c1cnccn1)N(Cc1cccs1)C1CC1	none (no result: PTHR1 agonist, GLS inhibitor, GLP1R ag, GLP1R inv ag, GRP78 ERSR act)
CCCC(C)NC(=O)c1nc(-c2ccccc2)n(-c2ccccc2)n1 (stereo unspecified)	ALOX12 inh inconclusive, GLP1R inv ag 8.9µM
COc1cc(NS(=O)(=O)c2ccc(NC(=S)NC(=O)c3ccc(F)c(F)c3)cc2)nc(OC)n1	ALOX12 inh 13µM
Cc1ccc([N+](=O)[O-])cc1S(=O)(=O)N(C)N=Cc1cnc2ccc(Br)cn12	ALOX12 inh 8.6µM (no result: PTHR1 agonist, GLS inhibitor, GLP1R ag, GLP1R inv ag, GRP78 ERSR act)
O=C(O)Cn1ccc2cc(OCc3cccc(-c4ccc(F)cc4F)c3)cnc21	ALOX12 inh 35µM (no result: PTHR1 agonist, GLS inhibitor, GLP1R ag, GLP1R inv ag, GRP78 ERSR act)
Cc1cc2c(cc1C)CSC(c1c(O)ccc3ccccc13)SC2	GLP1R inv ag 13µM
COc1cccc(C2NC(=S)NC(C)=C2C(=O)c2ccccc2)c1OC (stereo unspecified)	ALOX12 inh 45µM, GLP1R inv ag inconclusive
Cc1sc2ncnc(N3CCC(C(=O)N(C)CC(=O)Nc4ccc(Cl)c(C(F)(F)F)c4)CC3)c2c1C	GLP1R inv ag 2.5µM
